Measured values taken from paper PMC5540273 (PLoS ONE, 2017).

Legend:
Details in all cases: concentration: 1 μM,replicates: in singlicate; n = 1
[1] = system: PLK2
[2] = system: PLK3
[3] = system: PLK4
[4] = system: PRKCD
[5] = system: PRKCE
[6] = system: PRKCH
[7] = system: PRKCI
[8] = system: PRKCQ
[9] = system: PRKD1
[10] = system: PRKD2
[11] = system: PRKD3
[12] = system: PRKG1
[13] = system: PRKG2
[14] = system: T1, PRKR
T1 construct: gene EIF2AK2

[15] = system: PRKX
[16] = system: PRP4
[17] = system: T2, PYK2
T2 construct: gene PTK2B

[18] = system: QSK
[19] = system: RAF1
[20] = system: RET
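Further: KINOMEscan kinase panel screen.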

| SMILES | %Inh [1] | %Inh [2] | %Inh [3] | %Inh [4] | %Inh [5] | %Inh [6] | %Inh [7] | %Inh [8] | %Inh [9] | %Inh [10] | %Inh [11] | %Inh [12] | %Inh [13] | %Inh [14] | %Inh [15] | %Inh [16] | %Inh [17] | %Inh [18] | %Inh [19] | %Inh [20] |
| --- | --- | --- | --- | --- | --- | --- | --- | --- | --- | --- | --- | --- | --- | --- | --- | --- | --- | --- | --- | --- |
| CCN(CC)CCOc1ccc(Nc2ncc3cc(-c4c(Cl)cccc4Cl)c(=O)n(C)c3n2)cc1 [SB-601273] | 27% | 52% | 30% | 0% | 22% | 0% | 26% | 27% | 93.3% | 93.6% | 100% | 0% | 9% | 18% | 0% | 31% | 56% | 95.6% | 97% | 100% |
| C[C@@H](Oc1cc(-c2cnn(C3CCNCC3)c2)cnc1N)c1c(Cl)ccc(F)c1Cl | 17% | 17% | 88% | 20% | 2% | 0% | 24% | 26% | 61% | 31% | 63% | 0% | 3% | 26% | 35% | 0% | 80% | 0% | 0% |  |
| Cc1cc2cn[nH]c2cc1-c1cccc2c(N)c(C(N)=O)nnc12 | 5% | 0% | 51% | 5% | 4% | 7% | 23% | 21% | 86% | 89% | 84% | 0% | 23% | 2% | 20% | 6% | 27% | 15% | 0% | 19% |
| Cl.Cl.NC[C@H](Cc1ccc(C(F)(F)F)cc1)NC(=O)c1cc(Br)c(-c2ccnc3[nH]ccc23)s1 [GSK1487252] | 0% | 0% | 8% | 97.3% | 97.5% | 98% | 17% | 88% | 83% | 57% | 81% | 98.1% | 98.7% | 0% | 96% | 22% | 13% | 14% | 10% | 74% |
| C[C@@H]1CCN(C(=O)CC#N)C[C@@H]1N(C)c1ncnc2[nH]ccc12 | 0% | 0% | 0% | 18% | 45% | 12% | 5% | 0% | 0% | 0% | 14% | 14% | 0% | 0% | 0% | 0% |  | 0% | 0% |  |
| CCn1c(-c2nonc2N)nc2c(C#CC(C)(C)O)nc(OCCN)cc21.Cl.Cl [GSK902056] | 0% | 0% | 3% | 81% | 97.9% | 96.5% | 20% | 89% | 14% | 14% | 37% | 39% | 97% | 0% | 91.6% | 8% | 9% | 23% | 0% | 23% |
| Cc1occc1-c1nc(N)c(OC[C@@H](N)Cc2c[nH]c3ccccc23)cc1-c1cc2c(C)n[nH]c2cn1 [GSK1660450] | 65% | 52% | 0% | 100% | 99.6% | 95.7% | 34% | 100% | 93.3% | 97.4% | 100% | 78% | 96.2% | 0% | 79% | 0% | 0% | 90.4% | 0% | 23% |
| CN(C)CCOc1ccc(-c2cc(-c3c[nH]nc3-c3ccccn3)ccn2)cc1 [GW835314] | 21% | 0% | 2% | 23% | 11% | 8% | 14% | 100% | 89% | 96.1% | 91.5% | 0% | 12% | 0% | 0% | 0% | 0% | 9% | 28% | 36% |
| Cc1ccc(-n2nc(C(C)(C)C)cc2NC(=O)Nc2ccc(OCCN3CCOCC3)c3ccccc23)cc1 [GW839464] | 0% | 0% | 2% | 21% | 15% | 0% | 20% | 0% | 0% | 20% | 16% | 0% | 3% | 8% | 0% | 15% |  | 1% | 26% | 54% |
| O=C(NCCCN1CCOC1=O)c1cnc(NCc2cc(Cl)ccc2Cl)nc1NC1CCCC1 | 0% | 4% | 17% | 3% | 14% | 8% | 23% | 0% | 23% | 0% | 0% | 13% | 21% | 4% | 0% | 1% | 0% | 0% | 7% | 22% |
| CN(C)CC(O)COc1ccc(Nc2nccc(-c3cnn4nc(N5CCOCC5)ccc34)n2)cc1 (centres unmarked) [GW767488] | 28% | 35% | 63% | 14% | 0% | 0% | 36% | 21% | 93.7% | 98.2% | 93.6% | 0% | 50% | 59% | 8% | 2% | 29% | 43% | 6% | 17% |
| CNC(=O)c1ccccc1Sc1ccc2c(/C=C/c3ccccn3)n[nH]c2c1 | 40% | 34% | 97.7% | 4% | 58% | 0% | 9% | 3% | 0% | 8% | 0% | 0% | 0% | 0% | 9% | 0% | 20% | 0% | 3% |  |
| Cc1cc(C(=O)Nc2ccc(Oc3ccc4nc(NC(=O)C5CC5)cn4n3)cc2)nn1-c1ccccc1 | 0% | 0% | 0% | 9% | 0% | 0% | 44% | 0% | 0% | 0% | 0% | 8% | 6% | 18% | 0% | 0% |  | 0% | 75% | 81% |
| Cc1ccc2c(-c3ccncc3)c(-c3ccc(F)cc3)nn2c1.Cl [GW461484] | 0% | 0% | 0% | 8% | 8% | 0% | 28% | 21% | 34% | 55% | 50% | 30% | 18% | 0% | 0% | 0% | 0% | 1% | 19% | 14% |
| CC(C)N1C(=O)Cc2cc(Nc3ncc(C(F)(F)F)c(NCc4cccc(S(C)(=O)=O)c4)n3)ccc21 | 61% | 64% | 67% | 0% | 0% | 0% | 0% | 9% | 0% | 16% | 0% | 0% | 8% | 0% | 0% | 25% | 22% | 0% | 0% | 86% |
| C=CC(=O)Nc1cc2c(Nc3ccc(F)c(Cl)c3)ncnc2cc1OCCCN1CCOCC1 [GW781483] | 0% | 0% | 26% | 0% | 30% | 0% | 0% |  | 0% | 0% | 0% | 0% | 31% | 0% | 0% | 0% | 1% | 1% | 0% | 38% |
| Cl.Oc1cc(-c2nc(-c3ccccc3)[nH]c2-c2ccncc2)ccc1Cl [SB-386023] | 33% | 12% | 17% | 0% | 13% | 1% | 0% | 8% | 0% | 2% | 0% | 15% | 0% | 0% | 0% | 0% | 6% | 33% | 97.9% | 66% |
| Cl.Cl.NC[C@H](CC1CCCCC1)NC(=O)c1cc(Br)c(-c2ccnc3[nH]ccc23)s1 [GSK1581427] | 0% | 0% | 15% | 99.5% | 96.6% | 97.7% | 0% | 90.2% | 64% | 67% | 82% | 99.3% | 98.5% | 0% | 96.2% | 78% | 20% | 5% | 2% | 25% |
| Cc1n[nH]c2ccc(-c3cc(OC[C@@H](N)Cc4ccccc4)cnc3-c3ccoc3)cc12.O=C(O)C(F)(F)F.O=C(O)C(F)(F)F [GSK507358] | 0% | 0% | 0% | 99.8% | 95.5% | 95.9% | 33% | 95.4% | 91.4% | 99.2% | 100% | 0% | 0% | 4% | 84% | 27% | 40% | 5% | 0% | 8% |
| O=C(NCCNc1ccnc(NCc2ccc(F)cc2)n1)c1cc2ccccc2s1 [GSK1379944] | 0% | 0% | 74% | 0% | 86% | 22% | 8% | 39% | 0% | 70% | 100% | 22% | 0% | 0% | 19% | 18% | 14% | 7% | 11% | 79% |
| COc1ccc(C[C@@H](CN)NC(=O)c2cc(Br)c(-c3ccnc4[nH]ccc34)s2)cc1.Cl.Cl [GSK1389063] | 27% | 27% | 34% | 99.8% | 98.2% | 99.4% | 56% | 92.4% | 83% | 85% | 94.4% | 98.7% | 98.9% | 1% | 94.2% | 18% | 47% | 0% | 5% | 98.4% |
| Nc1nc(Nc2ccccc2)cc(-c2ccc3c(N)n[nH]c3c2)n1 [GSK2225749] | 0% | 0% | 6% | 8% | 0% | 0% | 20% | 0% | 0% | 0% | 0% | 12% | 45% | 3% | 57% | 60% | 0% | 0% | 0% | 6% |
| C[C@H]1Oc2cc(cnc2N)-c2c(nn(C)c2C#N)CN(C)C(=O)c2ccc(F)cc21 | 0% | 0% | 97.9% | 15% | 0% | 12% | 21% | 12% | 0% | 12% | 8% | 0% | 10% | 0% | 7% | 0% | 99.6% | 0% | 0% | 22% |
| NC(=O)c1cc(-c2ccccc2)cc2c(C3CCNCC3)c[nH]c12 [GSK301362] | 34% | 0% | 0% | 40% | 46% | 71% | 35% | 64% | 37% | 2% | 29% | 5% | 0% | 0% | 36% | 2% | 37% | 13% | 3% | 7% |
| Cl.Cl.Nc1nc(-c2ccc3c(N)n[nH]c3c2)cc(N2CCCC(NC(=O)c3ccccc3)C2)n1 (centres unmarked) [GSK2286775] | 0% | 1% | 16% | 0% | 10% | 0% | 24% | 18% | 0% | 0% | 0% | 0% | 38% | 5% | 83% | 36% | 15% | 0% | 9% | 0% |
| CC(C)Nc1cc(-c2ccc3c(N)n[nH]c3c2)nc(N)n1 [GSK2221681] | 0% | 0% | 0% | 0% | 0% | 0% | 11% | 12% | 0% | 0% | 0% | 0% | 42% | 0% | 79% | 7% | 0% | 0% | 0% | 0% |
| CCN(CC)CCCCNc1ncc2cc(-c3c(Cl)cccc3Cl)c(NC(=O)NC(C)(C)C)nc2n1 | 5% | 7% | 13% | 22% | 74% | 0% | 19% | 0% | 28% | 5% | 25% | 2% | 7% | 0% | 0% | 0% | 4% | 39% | 87% | 96.5% |
